Most compounds without a hit are left out; they make up all but 9.4% or so of the library.
SMN2 splice enh = SMN2 splice variant enhancement. HEK293 SMN2-luciferase splicing reporter, luminescence, 30-36 h. Potency, µM (highest dose often 46.1 µM), without a hit: at the highest dose activity change, positive = activation, hits mostly activators. 2.8% of 210,000 active; further: % of control where 0% means no effect; nearly all actives have a fitted effect of over 55% in size
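qHTS luciferase splicing reporter: luminescence rises when SMN2 exon 7 is included in transfected HEK293 cells. Compound exposure lasted 30-36 h at 37C, with 4.5 mM final sodium butyrate as control, followed by a ONE-Glo read.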
FLuc modulator = inhibits or activates purified firefly luciferase, miR-21 counter-screen; purified FLuc, Km substrates, luminescence inhibition; Potency, µM (highest dose often 57.5 µM), for inactives: top-dose activity change, negative = inhibition, usual class: inhibitors; 6.9% of 360,000 active; AID 588342;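 further: plate controls were vehicle for no effect and reference inhibitor for full effect; nearly all actives have a fitted effect of over 55% in size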
Target sequence (P08659 whole entry, looked up): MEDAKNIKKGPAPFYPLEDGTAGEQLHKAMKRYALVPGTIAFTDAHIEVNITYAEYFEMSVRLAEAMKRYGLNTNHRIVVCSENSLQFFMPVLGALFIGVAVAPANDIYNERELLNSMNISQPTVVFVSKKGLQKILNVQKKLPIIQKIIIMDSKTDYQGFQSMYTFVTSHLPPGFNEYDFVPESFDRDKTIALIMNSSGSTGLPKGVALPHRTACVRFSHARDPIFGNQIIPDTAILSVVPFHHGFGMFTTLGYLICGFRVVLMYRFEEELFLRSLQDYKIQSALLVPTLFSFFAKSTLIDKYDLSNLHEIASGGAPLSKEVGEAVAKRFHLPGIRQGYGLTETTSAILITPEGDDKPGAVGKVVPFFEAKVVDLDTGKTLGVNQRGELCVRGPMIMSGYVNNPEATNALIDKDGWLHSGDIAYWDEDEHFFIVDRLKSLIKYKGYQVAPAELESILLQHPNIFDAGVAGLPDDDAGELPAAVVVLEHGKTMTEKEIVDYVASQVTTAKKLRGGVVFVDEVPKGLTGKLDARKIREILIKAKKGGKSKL
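Purified P. pyralis luciferase, 10 nM final, with Km-level 10 uM D-luciferin and 10 uM ATP in 50 mM Tris acetate pH 7.5, 10 mM Mg acetate, 0.01% Tween-20, 0.05% BSA; 6-point qHTS titration about 60 µM downward; luminescence read.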
ELG1 repair inh = blocks ELG1-dependent DNA repair in HEK293T cells | HEK293T ELG1-luciferase reporter, luminescence, 16 h; DNA damage induced by 5-fluorouridine | AID 504467 | 2.3% of 330,000 active | Potency, µM (highest dose often 46.1 µM), for the others: at the top dose activity change, negative = inhibition, hits mostly inhibitors; further: on the % scale 0 is the no-effect control and ±100 the full control effect; nearly all actives have a fitted effect of over 55% in size
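Step one: seed 2,000 cells per well. Step two: pin-transfer compound or DMSO alongside 5-fluorouridine. Step three: incubate 16 hr, 37 °C, 5% CO2. Step four: add ONE-Glo, wait 30 min, read luminescence.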
ELG1 genotox = inducers of genotoxicity in HEK293T ELG1-luciferase cells | 1.3% of 330,000 active | AID 504466 | HEK293T ELG1-luciferase reporter, luminescence, 16 h | Potency, µM (doses to about 46 µM), inactives show at the highest dose activity change, positive = activation, actives largely listed as activators; further: % of control where 0% means no effect; nearly all actives have a fitted effect of over 60% in size
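HEK293T cells expressing luciferase-tagged ELG1 were exposed to compound or DMSO vehicle for 16 hr at 37 °C and 5% CO2. Luciferase activity was then measured with ONE-Glo after 30 min at room temperature.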
Rab9 promoter act = activates the Rab9 promoter; AID 485297; Huh7 Rab9 promoter-luciferase reporter, luminescence, 24 h; 2.8% of 320,000 active; Potency, µM (series often up to 9.22 µM), for inactives: top-dose activation, negative = inhibition, hits mostly activators; further: % of control where 0% means no effect; nearly all actives have a fitted effect of over 60% in size
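Luminescence read-out: Huh7 cells stably expressing Rab9-luciferase, treated 24 h with compound at 37 °C, then lysed with luciferase reagent for 10 min at ambient before reading.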
NPC1 promoter act = activates the NPC1 promoter. Huh7 NPC1 promoter luciferase reporter, 24 h. Potency, µM (series often up to 9.22 µM), for inactives: at the highest dose activation, most hits filed as activators. 2.4% of 320,000 active. AID 485313; further: % of control where 0% means no effect; nearly all actives have a fitted effect of over 60% in size
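Luminescence read-out of NPC1 promoter-driven luciferase in stably transfected Huh7 cells; compounds delivered in DMSO and left 24 h at 37C, 5% CO2, qHTS titration format.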
* hit, by the source's call; u = inconclusive; x = no result given; ! = a repeat was not active; [ ] = dose if it differs, or a comment. The call rests on the fitted dose curve; in most records, active means well fitted curve in the direction sought with a large enough effect; inconclusive means small, poorly fitted or top-dose-only effect, or another doubt; inactive means no such curve, though single readings can be large; an effect the other way counts as inactive or inconclusive. Potency means the concentration at half of the fitted maximal effect.

SMILES | SMN2 splice enh | FLuc modulator | ELG1 repair inh | ELG1 genotox | Rab9 promoter act | NPC1 promoter act
CCOc1ccc2[nH]c(=O)c(CN(Cc3cccnc3)C(=O)Nc3ccccc3OC)cc2c1 | u | 17µM* | u | 1% | -4% | -1%
Cc1cc(C)n(C(=O)/C(C#N)=N/Nc2cc(Cl)cc(Cl)c2)n1 | -70% | u | 16µM* | -11% | -12% | -8%
CC(=O)c1ccc(N2CCN(c3ncnc4c3nc3n4CCCC3)CC2)cc1 | x | -3% | x | x | x | x
CCOC(=O)c1ccc(OC(=O)c2cn(-c3ccc(C)cc3)c(=O)c3ccccc23)cc1 | x | -1% | x | x | x | x
CCC(=O)Nc1ccc2c(c1)OCCO2 | -2% | -1% | u | 1% | 0% | -5%
COc1nc(C)ccc1-c1noc(-c2ccccn2)n1 | 8.9µM* | 6µM* | u | 1.2µM* | 0.56µM* | 1.3µM*
O=C(Cc1ccc(-c2ccccc2)cc1)NCCS(=O)(=O)N1CCN(c2ccccc2F)CC1 | x | 3% | x | x | x | x
CCCCCn1c(N2CCN(Cc3ccccc3)CC2)nc2c1c(=O)[nH]c(=O)n2C | 6% | 7% | 16µM* | -4% | -10% | -1%
CN1C(=O)C2(SCC(=O)N2c2ccc(F)cc2)c2ccccc21 (configuration not stated) | x | 5% | x | x | x | x
CC(C)CC(=O)NCC(c1ccc2c(c1)OCO2)N1CCN(c2ccccc2F)CC1 (configuration not stated) | x | 2% | x | x | x | x
CCc1ccc(NC(=O)c2cccc(C(=O)Nc3ccc(CC)cc3)n2)cc1 | x | 5.4µM* | u | 6% | 16% | 9%
Cc1ccc(C)c(NC(=O)CSc2nnc3[nH]c(=O)cc(-c4ccccc4)n23)c1 | x | 0.95µM* | x | x | x | x
O=C1c2ccccc2C(=O)N1c1ccc(Cl)cc1 | -26% | u | u | 4% | 0% | -6%
CCOC(=O)COc1ccc([N+](=O)[O-])cc1-c1ccnc2cc(-c3ccc(C)cc3)nn12 | 10% | 0% | x | x | x | x
CCc1ccc(C(=O)COC(=O)c2ccc(Cl)nc2)cc1 | 23% | 9.5µM* | u | 2% | u | 17%
CCOc1ccc(C(=O)Nc2ccccc2C(=O)OCc2cc(=O)n3nc(C4CC4)sc3n2)cc1 | x | 5% | x | x | x | x
CCNC(=S)N/N=C/c1cccc(/C=N/NC(=S)NCC)c1 | 3% | 2% | -7% | -1% | 14% | 9%
C=CCn1c(=O)c2c3c(sc2n2c(Nc4ccccc4)nnc12)CCCC3 | 2% | -18% | 21µM* | -5% | 1% | -4%
CN(C)S(=O)(=O)c1ccc(-c2csc(N/N=C/c3ccc(O)cc3)n2)cc1 | x | 11µM* | u | u | -34% | -20%
CCOc1ccccc1NC(=O)CSc1nnc2[nH]c(=O)cc(-c3ccccc3)n12 | x | 6µM* | x | x | x | x
Brc1ccccc1-n1nnc(-c2nccs2)n1 | x | 7.6µM* | u | 8.2µM* | 1.4µM* | 2.5µM*
O=C1CCCC2[C@@H]3CCC[N@+]4([O-])CCC[C@H](CN12)C34 (some centres not stated) | 8% | x | x | x | x | x
CCc1ccc(NC(=O)c2ccccc2SC)cc1 | u | 15µM* | u | u | u | u
COC/C=C/C1=CC2=CC(=O)C(C)(OC(=O)c3cnc4ccccc4n3)C(=O)C2=CN1Cc1ccc2c(c1)OCO2 (configuration not stated) | -9%[9.22 µM] | x | x | x | x | x
Cc1c(Cl)cccc1NC(=O)c1cc2sccc2n1Cc1ccc(F)cc1 | 8% | 3% | x | x | x | x
SMILES | SMN2 splice enh | FLuc modulator | ELG1 repair inh | ELG1 genotox | Rab9 promoter act | NPC1 promoter act
O=C(Nc1ccc(Cl)cc1)C1CCN(c2nc3ccccc3nc2C(F)(F)F)CC1 | x | 2% | x | x | x | x
O=C(Nc1ccc(F)cc1F)c1ccc2ncsc2c1 | x | 27µM* | u | 13%[9.26 µM] | 4µM* | 2.5µM*
O=C(CS(=O)(=O)c1ccccc1)c1ccc2c(c1)OCCO2 | -11% | 6µM* | u | u | 2.8µM* | 2.8µM*
O=C(Cn1cnc2ccccc2c1=O)NCCC(=O)Nc1ccc2c(c1)OCCO2 | 3% | -1% | 14% | 2% | -9% | 11%
O=C(Cc1cccc([N+](=O)[O-])c1)Nc1cccc(C(=O)N2CCCCC2)c1 | x | x | 16µM* | -1% | x | x
O=C(Nc1nc(-c2ccccn2)cs1)C1CCCC1 | 30% | 24µM* | u | 0% | u | 29%
COc1ccc(CNC(=O)c2ccc3c(c2)nc2n3CCC(C)C2)c(OC)c1 (configuration not stated) | x | -16% | x | x | x | x
CN(C)c1ccc(C(=O)NN2C(=O)c3ccccc3C2=O)cc1 | x | -12% | 12% | 0% | -2% | -2%
CC1(c2ccccc2)NC(=S)N2C1NC(=S)N2c1ccccc1 (configuration not stated) | 12% | -11% | -3% | 5% | -1% | 0%
Cc1ccc(S(=O)(=O)Cn2nnnc2C(C(C)C)N2CCN(c3nc4ccccc4s3)CC2)cc1 (configuration not stated) | -27% | -3% | 18µM* | -4% | -3% | 0%
COc1ccc(N=Cc2sc3ccccc3c2Cl)cc1 | 1% | 4.8µM* | u | 10% | 4% | 28%
O=C(/C=C/c1ccco1)Nc1ccc(CN2CCOCC2)cc1 | x | 6µM* | u | u | 2.8µM* | 1.4µM*
CC(=O)c1sc(-c2ccc(F)cc2)cc1NS(=O)(=O)c1ccc(C)cc1 | x | 6% | 18µM* | -8% | -3% | -3%
S=c1[nH]nc(-c2ccccc2Cl)n1/N=C/C=C/c1ccco1 | x | -1% | 4% | 0% | 1% | -2%
COc1ccc(OC)c(NC(=O)Cn2c(C)nc3ccccc3c2=O)c1 | x | 9.5µM* | u | u | 19% | 3.2µM*
O=C(Nc1ccc([N+](=O)[O-])cc1Cl)c1cc(Cl)ccc1O | 25µM*! | 0.21µM* | u | u | 0.1µM* | 0.065µM*
Cc1ccc(NC(=S)N(CCN(C)C)Cc2cccs2)cc1 | -20% | 0% | -15% | -4% | -2% | -8%
COc1cccc(C(=O)Nc2cccc(C(=O)N3CCOCC3)c2)c1 | 6% | -17% | 13% | 8% | -1% | 10%
CC(=O)NCCC(=O)Nc1nc(-c2ccc3ccccc3c2)cs1 | x | u | u | u | 6% | -1%
CS(=O)(=O)c1ccc2nc(NC(=O)c3ccco3)sc2c1 | 7.9µM* | 4.8µM* | u | u | 1.6µM* | 2.8µM*
NC(=S)c1cc2ccc(O)cc2oc1=O | 4% | u | -14% | 0% | 0% | 0%
